Results as given in the supplement of paper PMC10849652.
About 7,900 targets were measured; listed, in parts, are those with a hit and a random draw of the rest. About 0.6% of all pairs of compound and target were hits.

compound: c1cn2cc(-c3ccc4cn[nH]c4c3)nc(Nc3ccc(N4CCOCC4)cc3)c2n1 [entospletinib]; assay: log2 fold change, soluble protein after heating vs DMSO (PISA); higher = thermal stabilisation; K562 cells, 10 uM, 30 min; active = over 0.2 and 3.5 SD of the protein, either way, in both replicates (recomputed)
Procedure, shortened: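 Soluble protein was quantified by TMTpro 16plex LC-MS/MS after channel sums were equalised. It was obtained as the supernatant after 21,000xg for 90 min from pooled aliquots of K562 cells (2×10^6 cells/mL, 10 μM compound, 30 min) heated for 3 min across 48°C-58°C and extracted in PBS with 0.5% NP-40 at 4°C. Thermal stability values are relative to control samples and come from duplicates. They are given as log2 fold changes.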

Sequence of UniProt Q96I24 (Q96I24 whole entry, looked up): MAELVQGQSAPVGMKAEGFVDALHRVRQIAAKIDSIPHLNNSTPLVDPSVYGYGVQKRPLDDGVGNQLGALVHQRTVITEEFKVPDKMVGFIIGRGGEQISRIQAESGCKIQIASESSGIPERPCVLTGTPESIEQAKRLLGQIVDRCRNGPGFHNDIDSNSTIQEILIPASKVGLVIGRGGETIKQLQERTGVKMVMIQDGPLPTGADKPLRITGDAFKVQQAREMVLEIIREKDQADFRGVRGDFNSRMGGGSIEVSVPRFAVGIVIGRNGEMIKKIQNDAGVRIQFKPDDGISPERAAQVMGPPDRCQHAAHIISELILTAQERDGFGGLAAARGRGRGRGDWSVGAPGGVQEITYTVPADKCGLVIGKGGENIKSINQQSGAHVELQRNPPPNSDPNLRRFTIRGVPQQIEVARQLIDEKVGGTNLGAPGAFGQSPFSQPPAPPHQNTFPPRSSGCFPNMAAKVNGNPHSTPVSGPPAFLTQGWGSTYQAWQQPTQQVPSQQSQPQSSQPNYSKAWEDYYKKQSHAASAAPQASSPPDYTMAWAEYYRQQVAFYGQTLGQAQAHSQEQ
Sequence of UniProt P04066 (P04066 whole entry, looked up): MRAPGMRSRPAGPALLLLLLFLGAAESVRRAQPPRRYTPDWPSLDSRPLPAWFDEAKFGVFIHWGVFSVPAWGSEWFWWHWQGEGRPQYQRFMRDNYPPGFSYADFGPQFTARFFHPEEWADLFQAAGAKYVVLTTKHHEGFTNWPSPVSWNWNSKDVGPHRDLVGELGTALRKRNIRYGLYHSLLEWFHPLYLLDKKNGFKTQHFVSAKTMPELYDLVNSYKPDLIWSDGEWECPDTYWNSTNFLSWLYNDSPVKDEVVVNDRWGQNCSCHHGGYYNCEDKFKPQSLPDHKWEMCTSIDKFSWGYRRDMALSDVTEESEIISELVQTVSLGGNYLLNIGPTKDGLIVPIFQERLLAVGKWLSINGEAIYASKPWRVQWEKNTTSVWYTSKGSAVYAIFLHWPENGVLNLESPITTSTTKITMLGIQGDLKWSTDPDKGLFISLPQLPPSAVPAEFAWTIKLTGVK
Sequence of UniProt P54803 (P54803 whole entry, looked up): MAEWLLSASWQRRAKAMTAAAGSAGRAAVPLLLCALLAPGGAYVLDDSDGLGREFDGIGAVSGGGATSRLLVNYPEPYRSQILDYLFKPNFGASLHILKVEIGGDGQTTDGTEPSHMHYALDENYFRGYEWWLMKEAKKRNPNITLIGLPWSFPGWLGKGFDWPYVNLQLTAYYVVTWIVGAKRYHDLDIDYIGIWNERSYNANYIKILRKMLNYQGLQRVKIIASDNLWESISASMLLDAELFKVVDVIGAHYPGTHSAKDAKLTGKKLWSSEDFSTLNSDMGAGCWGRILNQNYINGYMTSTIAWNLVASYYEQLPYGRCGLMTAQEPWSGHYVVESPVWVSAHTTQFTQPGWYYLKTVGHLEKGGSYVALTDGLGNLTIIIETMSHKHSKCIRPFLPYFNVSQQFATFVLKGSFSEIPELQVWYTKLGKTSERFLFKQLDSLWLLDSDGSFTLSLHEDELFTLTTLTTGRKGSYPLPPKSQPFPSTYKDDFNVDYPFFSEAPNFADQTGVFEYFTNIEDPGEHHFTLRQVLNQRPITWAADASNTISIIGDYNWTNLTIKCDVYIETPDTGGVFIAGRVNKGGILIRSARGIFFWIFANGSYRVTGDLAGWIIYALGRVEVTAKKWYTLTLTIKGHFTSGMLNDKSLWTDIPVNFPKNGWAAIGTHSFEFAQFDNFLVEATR
Sequence of UniProt P23434 (P23434 whole entry, looked up): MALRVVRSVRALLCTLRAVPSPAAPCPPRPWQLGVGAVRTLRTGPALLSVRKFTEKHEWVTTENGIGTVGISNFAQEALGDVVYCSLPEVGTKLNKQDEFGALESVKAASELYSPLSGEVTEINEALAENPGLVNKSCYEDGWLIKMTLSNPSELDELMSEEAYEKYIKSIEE
Sequence of UniProt P07910 (P07910 whole entry, looked up): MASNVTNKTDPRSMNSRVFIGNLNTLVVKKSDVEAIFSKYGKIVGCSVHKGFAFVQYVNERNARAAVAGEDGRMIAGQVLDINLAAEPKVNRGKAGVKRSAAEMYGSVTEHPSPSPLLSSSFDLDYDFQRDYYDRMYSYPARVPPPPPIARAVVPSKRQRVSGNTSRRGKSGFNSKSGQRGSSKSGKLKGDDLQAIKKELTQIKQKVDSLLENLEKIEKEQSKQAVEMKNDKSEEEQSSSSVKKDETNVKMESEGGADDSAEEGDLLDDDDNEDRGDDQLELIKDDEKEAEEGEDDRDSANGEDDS
Sequence of UniProt O00291 (O00291 whole entry, looked up): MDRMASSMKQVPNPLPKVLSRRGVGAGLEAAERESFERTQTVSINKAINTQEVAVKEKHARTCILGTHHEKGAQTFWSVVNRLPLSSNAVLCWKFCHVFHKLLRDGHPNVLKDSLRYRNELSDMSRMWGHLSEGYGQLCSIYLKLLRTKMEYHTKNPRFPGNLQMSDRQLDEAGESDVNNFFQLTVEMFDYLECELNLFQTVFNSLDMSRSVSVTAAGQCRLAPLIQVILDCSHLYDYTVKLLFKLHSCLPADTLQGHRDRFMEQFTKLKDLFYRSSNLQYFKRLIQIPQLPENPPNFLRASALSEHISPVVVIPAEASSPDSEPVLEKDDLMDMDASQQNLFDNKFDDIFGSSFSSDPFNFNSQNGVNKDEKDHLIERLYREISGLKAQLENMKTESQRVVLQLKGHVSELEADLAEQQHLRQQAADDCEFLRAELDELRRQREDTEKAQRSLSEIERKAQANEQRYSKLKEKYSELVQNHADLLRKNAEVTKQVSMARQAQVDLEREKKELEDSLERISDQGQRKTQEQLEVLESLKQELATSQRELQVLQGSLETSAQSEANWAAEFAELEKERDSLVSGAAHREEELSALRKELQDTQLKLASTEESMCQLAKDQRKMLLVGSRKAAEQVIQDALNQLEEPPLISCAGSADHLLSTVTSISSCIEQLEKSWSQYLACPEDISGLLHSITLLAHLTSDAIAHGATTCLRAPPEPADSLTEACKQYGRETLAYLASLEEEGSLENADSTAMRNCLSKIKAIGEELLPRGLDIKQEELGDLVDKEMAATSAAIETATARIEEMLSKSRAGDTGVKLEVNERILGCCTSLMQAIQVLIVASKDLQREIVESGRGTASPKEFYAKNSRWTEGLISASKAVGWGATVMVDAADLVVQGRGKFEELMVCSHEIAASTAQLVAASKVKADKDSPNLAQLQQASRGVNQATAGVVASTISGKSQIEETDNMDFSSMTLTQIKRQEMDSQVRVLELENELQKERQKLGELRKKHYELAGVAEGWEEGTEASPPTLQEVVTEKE
Sequence of UniProt P49841 (P49841 whole entry, looked up): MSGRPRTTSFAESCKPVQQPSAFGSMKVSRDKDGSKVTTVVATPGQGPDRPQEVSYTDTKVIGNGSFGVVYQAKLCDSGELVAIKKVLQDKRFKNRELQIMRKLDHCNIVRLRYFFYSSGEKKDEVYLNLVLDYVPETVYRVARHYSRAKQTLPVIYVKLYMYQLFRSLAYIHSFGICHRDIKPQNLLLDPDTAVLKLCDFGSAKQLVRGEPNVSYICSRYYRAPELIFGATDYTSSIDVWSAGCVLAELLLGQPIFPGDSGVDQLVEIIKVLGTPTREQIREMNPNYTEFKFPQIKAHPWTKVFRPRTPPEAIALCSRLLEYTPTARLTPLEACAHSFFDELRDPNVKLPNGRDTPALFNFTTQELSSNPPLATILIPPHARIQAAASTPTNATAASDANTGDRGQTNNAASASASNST
Sequence of UniProt Q86UL3 (Q86UL3 whole entry, looked up): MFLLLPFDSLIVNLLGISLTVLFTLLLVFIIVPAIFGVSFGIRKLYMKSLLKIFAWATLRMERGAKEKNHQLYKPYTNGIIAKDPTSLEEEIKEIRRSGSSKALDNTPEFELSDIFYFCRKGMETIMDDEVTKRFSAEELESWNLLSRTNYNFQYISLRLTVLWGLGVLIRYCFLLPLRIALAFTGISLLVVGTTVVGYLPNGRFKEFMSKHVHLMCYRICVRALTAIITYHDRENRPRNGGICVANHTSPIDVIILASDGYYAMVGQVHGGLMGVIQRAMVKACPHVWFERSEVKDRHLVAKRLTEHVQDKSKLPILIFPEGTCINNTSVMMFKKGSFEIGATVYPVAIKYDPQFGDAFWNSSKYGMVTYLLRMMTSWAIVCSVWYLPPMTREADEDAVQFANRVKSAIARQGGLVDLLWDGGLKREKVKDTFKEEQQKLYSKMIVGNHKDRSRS
Sequence of UniProt Q10471 (Q10471 whole entry, looked up): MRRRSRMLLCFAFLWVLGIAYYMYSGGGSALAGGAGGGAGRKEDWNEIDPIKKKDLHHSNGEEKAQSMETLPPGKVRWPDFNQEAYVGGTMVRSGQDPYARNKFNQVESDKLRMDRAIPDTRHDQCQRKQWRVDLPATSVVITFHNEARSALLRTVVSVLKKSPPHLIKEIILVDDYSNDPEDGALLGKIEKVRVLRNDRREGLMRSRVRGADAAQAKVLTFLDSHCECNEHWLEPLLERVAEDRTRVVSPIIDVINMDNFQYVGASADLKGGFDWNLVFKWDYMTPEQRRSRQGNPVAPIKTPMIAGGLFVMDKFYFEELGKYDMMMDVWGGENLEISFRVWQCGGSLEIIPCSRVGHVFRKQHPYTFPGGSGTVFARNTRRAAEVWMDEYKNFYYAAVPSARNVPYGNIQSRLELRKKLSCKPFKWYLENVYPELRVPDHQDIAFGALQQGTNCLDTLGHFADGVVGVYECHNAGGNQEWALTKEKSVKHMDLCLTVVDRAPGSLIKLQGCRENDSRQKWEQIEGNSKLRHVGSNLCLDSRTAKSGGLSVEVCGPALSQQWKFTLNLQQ
Sequence of UniProt P69905 (P69905 whole entry, looked up): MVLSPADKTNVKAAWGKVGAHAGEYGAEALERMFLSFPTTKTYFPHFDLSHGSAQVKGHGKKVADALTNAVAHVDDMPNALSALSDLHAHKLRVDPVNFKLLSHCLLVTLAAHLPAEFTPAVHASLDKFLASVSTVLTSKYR
Sequence of UniProt P52657 (P52657 whole entry, looked up): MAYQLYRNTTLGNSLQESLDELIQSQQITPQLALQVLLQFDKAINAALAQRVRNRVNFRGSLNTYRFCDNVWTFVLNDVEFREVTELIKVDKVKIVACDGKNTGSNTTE

log2 fold change, inactive:
FUBP3 (UniProt Q96I24) 0.022
HBZ (UniProt P02008) 0.009
HEATR5B (UniProt Q9P2D3) -0.025
GSK3B isoform 2 (UniProt P49841) -0.028
HLTF (UniProt Q14527) 0.045
HBZ, A0A494C057 -0.048
GEMIN5 (UniProt Q8TEQ6) 0.058
HBA1 (UniProt P69905) 0.042
GTF3C4 (UniProt Q9UKN8) -0.052
HTATIP2 isoform 3 (UniProt Q9BUP3) 0.003
FIBP (UniProt O43427) 0.455
IFT80 isoform 3 (UniProt Q9P2H3) -0.019
FANCD2 isoform 1 (UniProt Q9BXW9) 0.002
GALNT2 (UniProt Q10471) -0.041
HIST2H2BF isoform 2 (UniProt Q5QNW6) 0.06
GGT7 (UniProt Q9UJ14) -0.019
FRA10AC1 isoform 3 (UniProt Q70Z53) -0.003
IDH3A (UniProt P50213) -0.024
GOLGB1 isoform 2 (UniProt Q14789) 0.058
HNRNPC isoform 2 (UniProt P07910) 0.274
GALC (UniProt P54803) 0.067
FAT2 (UniProt Q9NYQ8) 0.119
FANCI (UniProt Q9NVI1) -0.013
HIP1 (UniProt O00291) -0.04
FUCA1 (UniProt P04066) -0.018
GNB2 (UniProt P62879) 0.038
HECTD1 (UniProt Q9ULT8) -0.057
HMOX2 (UniProt P30519) 0.014
FMC1 (UniProt Q96HJ9) 0
GSR (UniProt P00390) -0.047
GLRX3 (UniProt O76003) 0.001
GPAT4 (UniProt Q86UL3) 0.055
GNAI3 (UniProt P08754) 0.038
GTF2A2 (UniProt P52657) 0.014
GUK1 isoform 2 (UniProt Q16774) 0.093
FDXR isoform 7 (UniProt P22570) -0.032
GTPBP6 (UniProt O43824) -0.092
GCSH (UniProt P23434) 0.037
GSK3A (UniProt P49840) -0.028
GSTO1 (UniProt P78417) -0.046
